In PubChem BioAssay (NCI):
Compounds without any hit were thinned out: in the full panel of roughly 83,000, 20% have a hit.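 Step 1: grow cells in 96-well plates. Step 2: add test compound at a single concentration. Step 3: incubate 48 h. Step 4: record percent growth.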 Values without a mark were called inactive. The source made the active and inactive calls. Rule for the calls: active = growth percent below 10; inactive = the rest.

Columns and labels:
Assay in all cases: NCI-60 one-dose screen, 48 h (100 = growth as untreated, 0 = no growth, -100 = all killed)
Conditions in all cases: 10 µM unless noted
NCI-H23 lung = tested on: NCI-H23 lung
NCI-H322M lung = tested on: NCI-H322M lung
HOP-62 NSCLC = tested on: HOP-62 NSCLC
NCI-H460 lung = tested on: NCI-H460 lung
HOP-92 NSCLC = tested on: HOP-92 NSCLC
NCI-H522 lung = tested on: NCI-H522 lung
A549/ATCC NSCLC = tested on: A549/ATCC NSCLC
786-0 renal = tested on: 786-0 renal
COLO 205 colon = tested on: COLO 205 colon
DU-145 prostate = tested on: DU-145 prostate

Row | Compound | growth (NCI-H23 lung) | growth (NCI-H322M lung) | growth (HOP-62 NSCLC) | growth (NCI-H460 lung) | growth (HOP-92 NSCLC) | growth (NCI-H522 lung) | growth (A549/ATCC NSCLC) | growth (786-0 renal) | growth (COLO 205 colon) [%] | growth (DU-145 prostate)
1 | COC(=O)C1=C(C)NC(C)=C(C(=O)OC)C(N2C(=O)CCC2=O)C1 (configuration not stated) | 96.8% | 91.2% | 109% | 101% | 101% | 7.93% (active) | 77.6% | 99.2% | 114 | 90.1%
2 | COc1cccc2c(=O)c3c(sc12)c(NCCCNCCO)nc1ccccc13 | 63.1% | 53.4% | 44.4% | -75.1% (active) | 10.2% | 60.9% | 34.5% | 56.3% | – | 41.4%
3 | O=C(/C=C/c1ccc(Cl)cc1)c1ccc(Nc2nc(NCCO)nc(Nc3ccc(Cl)cc3)n2)cc1 | 87.6% | 86.7% | 80.3% | 54.3% | 63.1% | 77.8% | 51.2% | 26.9% | – | 67.7%
4 | COc1ccc2sc3c(NCCCN)nc4ccccc4c3c(=O)c2c1 | 80.7% | 68.9% | 57.2% | -73.3% (active) | 33.9% | 18.7% | -44.8% (active) | 42.3% | – | -6.46% (active)
5 | O=C1CCC(N2C(=O)c3cccc(NCCCCCCOc4ccc(Nc5nccc(Nc6ccccc6)n5)cc4)c3C2=O)C(=O)N1 (configuration not stated) | 62.6% | 91.6% | 84.2% | 83.6% | 84.1% | 76.6% | 81.6% | 91.9% | – | 97.8%
6 | Cc1sc2ncn(CC(=O)Nc3ccc(S(N)(=O)=O)cc3)c(=O)c2c1C | 102% | 96.8% | 101% | 105% | 102% | 92.5% | 98% | 101% | – | 112%
7 | Cc1ccc2sc3c(NCCCNCCO)nc4ccccc4c3c(=O)c2c1 | 75.2% | 73.1% | 50.9% | -81.6% (active) | 35.3% | 27.2% | 0.19% (active) | 54% | – | 4.48% (active)
8 | COc1ccc(C2=C(c3cccc(OC)c3)C(=O)c3ccc(C)nc3C2=O)cc1 | 37.5% | 76.4% | 34.4% | 13.4% | 80% | 40.9% | 40.8% | 67.8% | – | 54.3%
9 | Cn1c(/C=C(\C#N)c2cccc(C(F)(F)F)c2)nc2c(N3CCOCC3)nc(Cl)nc21 | 16% | 63.1% | 34.1% | 26.7% | -77.4% (active) | -56% (active) | 33.6% | -74.2% (active) | – | -80.3% (active)
10 | O=C(NCc1ccccc1)C1CN(c2ccc(Cl)cc2)N(c2ccc(Cl)cc2)C1=O (configuration not stated) | 94% | 95.8% | 74.6% | 85.6% | 86.5% | 65.6% | 69.6% | 99.3% | – | 97.5%
11 | O=c1oc2ccc(Br)cc2c(=O)n1-c1ccc(Br)cc1F | -38.4% (active) | 2.56% (active) | -4.63% (active) | 1.55% (active) | -13.7% (active) | 6.36% (active) | 13% | 1.72% (active) | – | 13.8%
12 | CCCCN1CCN(c2ccc3nc(-c4ccc5nc(-c6ccc(C(F)(F)F)cc6)[nH]c5c4)[nH]c3c2)CC1 | -85.1% (active) | -94.1% (active) | -78.5% (active) | -79.9% (active) | -13.5% (active) | -38.2% (active) | -71.9% (active) | -84.9% (active) | – | -95.5% (active)
13 | COc1cc(/C=C/C(=O)c2ccc(Cl)cc2)cc(CN2CCCCC2)c1O | 92.6% | 91.6% | 94.7% | 94.3% | 75.5% | 77.2% | 94.6% | 91.6% | – | 103%
14 | Cc1cccc2c(=O)c3c(sc12)c(NCCN)nc1ccccc13 | -13.2% (active) | -38.3% (active) | -64.6% (active) | -75.3% (active) | 27.7% | -56.3% (active) | -75.2% (active) | -37.4% (active) | – | -87.9% (active)
15 | CNCCNc1nc2ccccc2c2c(=O)c3cccc(OC)c3sc12 | 47.1% | 33.8% | 34.1% | -68.2% (active) | 5.16% (active) | 27.5% | 17.9% | 26.5% | – | 12.6%
16 | COc1ccccc1C1=C(Br)C(=O)c2nc(C)ccc2C1=O | 93.4% | 100% | 106% | 99.4% | 86.3% | -38% (active) | 109% | 104% | – | 109%
17 | NCCCNc1nc2ccccc2c2c(=O)c3cc(F)ccc3sc12 | 70% | 41.9% | 32.8% | -74.7% (active) | 8.11% (active) | -42.7% (active) | -29.3% (active) | 1.83% (active) | – | -22.8% (active)
18 | COc1ccc(/C=C/C(=O)c2ccc(Nc3nc(NCCO)nc(Nc4ccc(Cl)cc4)n3)cc2)cc1 | 89.6% | 93.6% | 87.8% | 61.7% | 86.7% | 71.6% | 50.2% | 63.9% | – | 71.4%
19 | Cn1c(/C=C(\C#N)c2ccccc2)nc2c(N3CCOCC3)nc(Cl)nc21 | 17.5% | 65.9% | 38% | 18.1% | -75.6% (active) | -57.5% (active) | 30.4% | -71.4% (active) | – | -72.4% (active)
20 | O=S(=O)(Nc1ncccn1)c1ccc(NC2Nc3nc4ccccc4nc3S2)cc1 (configuration not stated) | 97% | 97.7% | 99.6% | 103% | 105% | 94.5% | 95.8% | 100% | – | 105%
21 | CNCCNc1nc2ccccc2c2c(=O)c3cc(F)ccc3sc12 | 90.9% | 42.4% | 46% | -65.8% (active) | 19.2% | 33.8% | -56.3% (active) | 42.5% | – | 12%
22 | CNCCNc1nc2ccccc2c2c(=O)c3cc(OC)ccc3sc12 | 69.6% | 38.8% | 41.2% | -72.2% (active) | 23.9% | 9.6% (active) | 24.6% | 10.7% | – | -25.6% (active)
23 | O=C(/C=C/c1ccc(C(F)(F)F)cc1)c1ccc(Nc2nc(NCCO)nc(N3CCOCC3)n2)cc1 | 39.4% | 40.5% | 33% | 11.7% | 64% | 45.6% | 13.1% | -2.96% (active) | – | 13%
24 | NCCNc1nc2ccccc2c2c(=O)c3cc(F)cc(Cl)c3sc12 | 75.4% | -27.1% (active) | -51.7% (active) | -90% (active) | 40.8% | -44.8% (active) | -72.9% (active) | -90.4% (active) | – | -92.6% (active)
25 | CCCCCCCCCCCCCCn1cc(C2=C(c3coc4ccc(OC)cc34)C(=O)NC2=O)c2ccccc21 | 96% | 99.7% | 103% | 98.5% | 107% | 90.3% | 96.6% | 97.6% | – | 102%
26 | OCCNc1nc(Nc2ccc(C3=NN(c4cc(Cl)cc(Cl)c4)C(c4ccc(C(F)(F)F)cc4)C3)cc2)nc(N2CCOCC2)n1 (configuration not stated) | 76% | 80.3% | 74.5% | 46.4% | 98.6% | 85.3% | 59.2% | 42.7% | – | 82.7%
27 | O=C(Cn1cc(COc2ncnc3c2cnn3-c2ccccc2)nn1)Nc1cccc2ccccc12 | 89% | 93.2% | 90.5% | 93.7% | 82.3% | 81.1% | 92.3% | 103% | – | 97.9%
28 | COc1ccc2occ(C3=C(c4c[nH]c5ccccc45)C(=O)NC3=O)c2c1 | 62.2% | 79% | 41.6% | 22.5% | 67.2% | 33% | 40.8% | 74.7% | – | 92.1%
29 | Nc1nc2c(ncn2[C@@H]2O[C@H](CS)[C@@H](O)[C@H]2O)c(=O)[nH]1 | 102% | 93.3% | 100% | 102% | 103% | 97.4% | 96.6% | 106% | – | 105%
